Source: the supplement of paper PMC11172423

System: Madurella mycetomatis MM55
Test: growth relative to untreated control; higher = less inhibition, active = 20 or less
Conditions: 25 µM
Protocol: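 Hyphal fragments of M. mycetomatis MM55 or F. senegalensis CBS197.79 in RPMI 1640/MOPS were exposed to each MMV COVID Box or Global Health Priority Box compound at 100 or 25 µM for 7 days at 37 °C. Viability was read with MTS (490 nm, M. mycetomatis) or resazurin (600 nm, F. senegalensis), background-corrected with a medium-only control and expressed as % growth relative to the untreated growth control. Inhibition of more than 80% was taken as growth inhibition.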

Row | Structure (SMILES) | growth
1 | CCCCCOc1ccc(-c2ccc(-c3ccc(C(=O)N[C@H]4C[C@@H](O)[C@@H](O)NC(=O)[C@@H]5[C@@H](O)[C@@H](C)CN5C(=O)[C@H]([C@@H](C)O)NC(=O)[C@H]([C@H](O)[C@@H](O)c5ccc(O)cc5)NC(=O)[C@@H]5C[C@@H](O)CN5C(=O)[C@H]([C@@H](C)O)NC4=O)cc3)cc2)cc1 | 92.9% (inactive)
2 | NS(=O)(=O)OC[C@@H]1C[C@@H](n2ccc3c(N[C@H]4CCc5ccccc54)ncnc32)C[C@@H]1O | 85% (inactive)
3 | Cc1cc2c(cc1Cl)N(C(=O)Nc1cc(F)cc(-c3cncnc3)c1)CC2 | 106% (inactive)
4 | COc1ccc(-n2nc(C(N)=O)c3c2C(=O)N(c2ccc(N4CCCCC4=O)cc2)CC3)cc1 | 111% (inactive)
5 | Clc1ccc2ncc(-c3cccc(NC4CCNC4)n3)n2c1 (stereo not given) | 78.8% (inactive)
6 | O=C(NC(CCO)C1CCCCC1)c1cc2ccc(C(F)(F)F)cc2[nH]1 (stereo not given) | 101% (inactive)
7 | Cc1cccnc1-c1noc(-c2ccccc2)n1 | 49.2% (inactive)
8 | COc1ccc(C(=O)N2CCC3(CC2)C(=O)N(CC(=O)NCC2CCCCC2)CN3c2ccccc2)c(OC)c1 | 67.1% (inactive)
9 | C=CC(=O)Nc1cc(Nc2nccc(-c3cn(C)c4ccccc34)n2)c(OC)cc1N(C)CCN(C)C | 3.84% (active)
10 | COc1ccc(-c2cc3ncnc(N4CCN(CCN5CCCC5)CC4)c3s2)cc1 | 4.86% (active)
11 | Clc1ccc(Nc2nc3cnc(NC4CC4)nc3n2C2CCNCC2)cc1Cl | 73.7% (inactive)
12 | COc1cccc(-c2ccc(NC(=O)C3=C(C(=O)O)CCC3)c(F)c2)c1 | 76.1% (inactive)
13 | CN(c1ncc2nc(Nc3cc(Cl)cc(C(F)(F)F)c3)n(C3CCNCC3)c2n1)C1CC1 | 54.8% (inactive)
14 | Cc1noc(C2CN(C(=O)c3ccc(Nc4nccc(-c5ccc(Cl)cc5)n4)cc3)C2)n1 | 122% (inactive)
15 | O=C(Nc1ccc([N+](=O)[O-])cc1Cl)c1cc(Cl)ccc1O | 4.63% (active)
16 | Cc1cnc2nc(NC3COc4ccc(F)cc43)nc(NC3CCC4(CCCC4)CC3)c2c1 (stereo not given) | 73.6% (inactive)
17 | C[C@@H](C1CCCCC1)n1c(-c2cc3c(cc2Br)OCO3)nc2cc(C(=O)Nc3ccc(C#N)cc3)ccc21 | 109% (inactive)
18 | CCN1CCC(c2cc(C)c3nc(-c4cc5c(C)nc(C)cn5n4)cc(=O)n3c2)CC1 | 80.2% (inactive)
19 | CN(C)CCn1cnc2sc3c(c2c1=O)CCC(NCc1cccc(Cl)c1)C3 (stereo not given) | 36.1% (inactive)
20 | CCc1nn2c(Nc3ccncc3)cc(C)nc2c1-c1ccccc1 | 96.8% (inactive)

Same assay, conditions: 100 µM

Row | Structure (SMILES) | growth
21 | CCCCCOc1ccc(-c2ccc(-c3ccc(C(=O)N[C@H]4C[C@@H](O)[C@@H](O)NC(=O)[C@@H]5[C@@H](O)[C@@H](C)CN5C(=O)[C@H]([C@@H](C)O)NC(=O)[C@H]([C@H](O)[C@@H](O)c5ccc(O)cc5)NC(=O)[C@@H]5C[C@@H](O)CN5C(=O)[C@H]([C@@H](C)O)NC4=O)cc3)cc2)cc1 | 54.2% (inactive)
22 | NS(=O)(=O)OC[C@@H]1C[C@@H](n2ccc3c(N[C@H]4CCc5ccccc54)ncnc32)C[C@@H]1O | 99.5% (inactive)
23 | Cc1cc2c(cc1Cl)N(C(=O)Nc1cc(F)cc(-c3cncnc3)c1)CC2 | 49.7% (inactive)
24 | COc1ccc(-n2nc(C(N)=O)c3c2C(=O)N(c2ccc(N4CCCCC4=O)cc2)CC3)cc1 | 84.1% (inactive)
25 | Clc1ccc2ncc(-c3cccc(NC4CCNC4)n3)n2c1 (stereo not given) | 56.6% (inactive)
26 | O=C(NC(CCO)C1CCCCC1)c1cc2ccc(C(F)(F)F)cc2[nH]1 (stereo not given) | 85.3% (inactive)
27 | Cc1cccnc1-c1noc(-c2ccccc2)n1 | 87.4% (inactive)
28 | COc1ccc(C(=O)N2CCC3(CC2)C(=O)N(CC(=O)NCC2CCCCC2)CN3c2ccccc2)c(OC)c1 | 50.8% (inactive)
29 | C=CC(=O)Nc1cc(Nc2nccc(-c3cn(C)c4ccccc34)n2)c(OC)cc1N(C)CCN(C)C | 2.43% (active)
30 | COc1ccc(-c2cc3ncnc(N4CCN(CCN5CCCC5)CC4)c3s2)cc1 | 4.96% (active)
31 | Clc1ccc(Nc2nc3cnc(NC4CC4)nc3n2C2CCNCC2)cc1Cl | 73% (inactive)
32 | COc1cccc(-c2ccc(NC(=O)C3=C(C(=O)O)CCC3)c(F)c2)c1 | 91.5% (inactive)
33 | CN(c1ncc2nc(Nc3cc(Cl)cc(C(F)(F)F)c3)n(C3CCNCC3)c2n1)C1CC1 | 5.99% (active)
34 | Cc1noc(C2CN(C(=O)c3ccc(Nc4nccc(-c5ccc(Cl)cc5)n4)cc3)C2)n1 | 73.7% (inactive)
35 | O=C(Nc1ccc([N+](=O)[O-])cc1Cl)c1cc(Cl)ccc1O | 4.72% (active)
36 | Cc1cnc2nc(NC3COc4ccc(F)cc43)nc(NC3CCC4(CCCC4)CC3)c2c1 (stereo not given) | 38.8% (inactive)
37 | C[C@@H](C1CCCCC1)n1c(-c2cc3c(cc2Br)OCO3)nc2cc(C(=O)Nc3ccc(C#N)cc3)ccc21 | 89% (inactive)
38 | CCN1CCC(c2cc(C)c3nc(-c4cc5c(C)nc(C)cn5n4)cc(=O)n3c2)CC1 | 89.8% (inactive)
39 | CN(C)CCn1cnc2sc3c(c2c1=O)CCC(NCc1cccc(Cl)c1)C3 (stereo not given) | 5.28% (active)
40 | CCc1nn2c(Nc3ccncc3)cc(C)nc2c1-c1ccccc1 | 75.7% (inactive)
